SARS PLpro yeast: SARS-CoV PLP inhibition in yeast | S. cerevisiae expressing SARS-CoV PLpro, growth rescue | Potency, µM (series often up to 32.9 µM), for inactives: top-dose activity, positive = growth rescue, usual class: activators | 330,000 tested, 0.19% active | AID 485353; calls by dose curve; further: potency means the concentration at half of the fitted maximal effect; 0% is about no effect; nearly all actives have a fitted effect of over 55% in size
MARV entry inh: inhibitors of Marburg virus binding or cell entry. 300,000 tested, 1.8% active. Marburg virus pseudotyped entry inhibition, cell reporter. AID 540276. Potency, µM (top dose mostly 37.8 µM), without a hit: top-dose activity change, negative = inhibition, hits mostly inhibitors; calls by dose curve; tested in HEK293 cells; further: potency means the concentration at half of the fitted maximal effect; on the % scale 0 is the no-effect control and ±100 the full control effect
HCMV antiviral: blocks human cytomegalovirus replication; HFF cells, HCMV-luciferase reporter, 72 h; stronger effect = lower value; activity change, negative = inhibition, % at 57.5 µM; 410,000 tested, 4.5% active; in the data active means activity change below about -60%; inconclusive means no clear call, values can overlap the other calls; inactive means above about -39%; further: on the % scale 0 is the no-effect control and ±100 the full control effect
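After 16 h attachment at 37C, HFF cells received test compound and HCMV-luciferase (1 PFU/cell); reporter luminescence read 72 h later, data normalized against buffer-only and known inhibitor Salinomycin.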
HCV inh: inhibitors of hepatitis C virus infection; Huh7.5.1 HCVcc-Cre infection, luciferase reporter, 44 h; Potency, µM (top dose mostly 41.8 µM), for the others: at the top dose activity change, negative = inhibition, hits mostly inhibitors; 340,000 tested, 3.4% active; AID 651820; active means well fitted inhibition curve with a large enough effect; inconclusive means small, poorly fitted or top-dose-only effect, or another doubt; inactive means no such curve, though single readings can be large or run the other way; further: potency means the concentration at half of the fitted maximal effect; on the % scale 0 is the no-effect control and ±100 the full control effect
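Seed cells (1,000/well) for 4 h; treat with compound and infect with HCVcc-Cre, moi about 0.5. Incubate 44 h, then detect luciferase activity.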
LASV entry inh: Lassa virus entry inhibition | Lassa virus pseudotype entry inhibition, cell reporter | Potency, µM (doses to about 37.9 µM), for the others: top-dose activity change, negative = inhibition, usual class: inhibitors | 300,000 tested, 1.2% active | AID 540256; calls by dose curve; tested in HEK293 cells; further: potency means the concentration at half of the fitted maximal effect; on the % scale 0 is the no-effect control and ±100 the full control effect; nearly all actives have a fitted effect of over 50% in size
FMDV inh: foot and mouth disease virus antiviral activity; FMDV antiviral cell-based qHTS; Potency, µM (series often up to 57.9 µM), without a hit: at the highest dose activity change, negative = inhibition, usual class: inhibitors; 410,000 tested, 1.2% active; calls by dose curve; tested in HEK293T cells; further: read-out not given here; potency means the concentration at half of the fitted maximal effect; on the % scale 0 is the no-effect control and ±100 the full control effect; nearly all actives have a fitted effect of over 45% in size
* hit, by the source's call; u = inconclusive; x = no result shown; ! = not confirmed by another sample; [ ] = remark or other dose. Hits are enriched below; roughly 8% of the tested compounds scored in any of these assays.

SMILES	SARS PLpro yeast	MARV entry inh	HCMV antiviral	HCV inh	LASV entry inh	FMDV inh
Cc1ccc(O)c(NC2=C(Cl)C(=O)N(Cc3ccccc3)C2=O)c1	-2.0%	-45.7%[46.1 µM]	-2.2	-19.4%	1.5%[46.1 µM]	6.7%
COC(=O)c1cc(NC(=O)c2c(C)noc2C)ccc1N1CCOCC1	-4.7%	u	5.5	7.9%	5.7%[46.1 µM]	10.8%
Cn1ccnc1C1CCCCN1C(=O)CN1Cc2ccccc2OC(c2ccccc2F)C1 (centres undefined)	x	x	x	x	x	-3.3%
COc1ccc(NC(=S)NC(NC(=O)c2cccc(Cl)c2)C(Cl)(Cl)Cl)c([N+](=O)[O-])c1 (centres undefined)	-22.2%	-8.0%	-88.0*	11.2µM*!	u	-24.3%
COc1cc(N2CCCC2)c(OC)cc1/C=C(/C#N)c1cccc(F)c1	-9.9%	u	x	u	-29.0%	-18.2%
CCn1c(NC(=O)c2ccc(COc3ccc(C)cc3[N+](=O)[O-])o2)nc2ccccc21	2.7%	u	-62.7*	5.9%	-11.7%	-11.9%
O=C(Nc1ccnn1C1CCN(C(=O)c2ccccc2C(F)(F)F)CC1)C1CC1	0.8%	-1.5%	-78.4*	5.0%	u	14.6%
Cc1ccc(-c2ccc(C#N)c(=O)n2CC(=O)N(C)C)cc1	7.4%	-7.2%	-70.0*	-1.3%	-29.1%	-2.0%
CC(Nc1nc(N2CCNCC2)nc2ccccc12)c1ccccc1 (centres undefined)	0.6%	u	-36.0	10µM*	u	u
Cc1ccc(N(C)S(=O)(=O)c2cccc(C(=O)N(C)Cc3cnn(-c4ccccc4)c3)c2)cc1	0.3%	u	-66.7*	u	u	u
COc1cc(N2CCN(C(C)C)CC2)ccc1Nc1nc(Nc2cccc3ncccc23)c2cc[nH]c2n1	x	x	x	x	19.9µM*	x
N#C/C(=C/C1=C(N2CCOCC2)C(=C/c2ccc(Cl)cc2Cl)/CC1)C(=O)Nc1ccccc1F	x	1.3%[46.1 µM]	-0.5	-17.4%	-6.5%[46.1 µM]	-22.6%
C=CCN1CCN(C(=O)c2ccc3c(c2)OCO3)CC1	-4.0%	x	-2.6	23.2%	x	-5.4%
CCOc1ccc(NCc2cccn2-c2nnc(N3CCC(C(=O)NCCc4ccc(OCC)c(OCC)c4)CC3)s2)cc1	x	u	-80.1*	x	x	u
Cc1ccc(CSc2nc(=O)c3c(C)cc(C)nc3n2C2CC2)cc1	x	x	-101.3*	x	-11.3%[46.1 µM]	u
O=C(CCN1C(=O)/C(=C/c2ccc3c(c2)OCO3)SC1=S)Nc1ccccc1	-1.0%	-4.5%	16.9	1.3%	-0.5%	7.8%
CN1C(=O)CSc2ccc(NC(=O)N3CCN(c4ccccn4)CC3)cc21	14.6%	u	-18.4	u	-7.0%	u
Cc1ccc(CNC(=O)c2ccc(NC(=O)N3CCSc4ncccc43)cc2)cc1	x	x	-3.0	x	-6.7%[46.1 µM]	-4.6%
Cc1ccc(CCNC(=O)c2ccc(CSc3nc4ccncc4n3Cc3ccc(F)cc3)cc2)cc1	x	u	-69.6*	x	x	u
O=c1[nH]cc(NCCNc2ncc(C(F)(F)F)cc2Cl)c(=O)[nH]1	-6.7%	x	-36.6	-1.8%	x	0.2%
O=C(NCC(c1ccco1)S(=O)(=O)c1cccs1)c1ccc(C(F)(F)F)cc1 (centres undefined)	x	x	14.8	x	-17.7%[46.1 µM]	4.5%
NC(=O)CC(NC(=O)Cc1cccc2ccccc12)c1ccc(NC2CCCCCC2)c([N+](=O)[O-])c1 (centres undefined)	-0.4%	x	-35.8	u	x	-5.2%

Screens deposited in PubChem by National Center for Advancing Translational Sciences (NCATS).
